# Screening data as filed in PubChem BioAssay.
# GALK inhibitor: qHTS Assay for Inhibitors of Human Galactokinase (GALK); 0.007% of 270,000 active; Purified GALK, Kinase-Glo residual ATP luminescence; Potency, µM (highest dose often 57.5 µM), without a hit: at the top dose activity change, negative = inhibition, most hits filed as inhibitors; further: potency means the concentration at half of the fitted maximal effect
#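 Luminescence from leftover ATP (Ultra-Glo luciferase/luciferin) served as read-out after a 1 h room-temperature reaction of 5 nM GALK with 35 uM ATP and 100 uM galactose.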
# PLK1 PBD block: qHTS for Inhibitors of PLK1-PDB (polo-like kinase 1 - polo-box domain): Primary Screen; 2.8% of 360,000 active; Potency, µM, inactives show max response, negative = inhibition, actives largely listed as inhibitors; Serine/threonine-protein kinase PLK1 (Homo sapiens), P53350; Plk1 PBD binding of FITC phosphopeptide, fluorescence polarization; further: potency means the concentration at half of the fitted maximal effect; series mostly up to about 57 µM; nearly all actives have a fitted effect of over 65% in size
# USP2a inh: qHTS Assay for Inhibitors of Ubiquitin-specific Protease USP2a Using CHOP2 as the Reporter; Ubiquitin carboxyl-terminal hydrolase 2 (Homo sapiens), O75604; USP2 core, Ub-CHOP2 coupled fluorogenic reporter, 485/531; Potency, µM (series often up to 38.3 µM), inactives show at the highest dose activity change, negative = inhibition, hits mostly inhibitors; 0.01% of 330,000 active; AID 463254, 2010;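 further: potency means the concentration at half of the fitted maximal effect; plate controls were DMSO wells for no effect and full inhibition by NEM control for full effect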
# Target sequence (O75604 whole entry, looked up): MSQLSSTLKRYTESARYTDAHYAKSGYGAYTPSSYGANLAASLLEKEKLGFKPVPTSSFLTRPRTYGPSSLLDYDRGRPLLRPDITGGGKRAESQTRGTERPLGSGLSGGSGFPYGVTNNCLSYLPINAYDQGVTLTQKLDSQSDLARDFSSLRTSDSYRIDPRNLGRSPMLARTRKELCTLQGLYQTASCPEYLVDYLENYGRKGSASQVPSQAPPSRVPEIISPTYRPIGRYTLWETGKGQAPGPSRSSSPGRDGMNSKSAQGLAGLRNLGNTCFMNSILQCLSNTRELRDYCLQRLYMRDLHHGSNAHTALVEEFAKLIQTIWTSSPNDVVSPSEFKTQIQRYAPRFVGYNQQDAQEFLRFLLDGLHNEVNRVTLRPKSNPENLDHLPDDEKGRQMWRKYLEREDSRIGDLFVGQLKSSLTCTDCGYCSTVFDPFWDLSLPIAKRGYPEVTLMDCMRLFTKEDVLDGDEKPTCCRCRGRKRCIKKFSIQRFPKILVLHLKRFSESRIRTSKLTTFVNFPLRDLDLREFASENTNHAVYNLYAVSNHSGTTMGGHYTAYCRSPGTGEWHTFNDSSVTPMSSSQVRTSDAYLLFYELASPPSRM
#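 Cell-free coupled assay: 10nM USP2 core preincubated 30min RT with compound in Tris-HCl pH 8.0/CaCl2/CHAPS buffer, then 25nM Ub-CHOP2 and 25nM reporter substrate; fluorescence (Ex 485/Em 531) read after 60min RT, normalized to NEM inhibition, concentration-response curves fitted.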
# USP1-UAF1 inh: Inhibitors of USP1/UAF1: Primary Screen. Ubiquitin carboxyl-terminal hydrolase 1 (Homo sapiens), O94782. recombinant USP1/UAF1, Ub-Rhodamine cleavage fluorescence. Potency, µM (doses to about 57.1 µM), for inactives: at the highest dose activity change, negative = inhibition, most hits filed as inhibitors. 0.23% of 390,000 active. AID 743255, 2014; further: potency means the concentration at half of the fitted maximal effect; nearly all actives have a fitted effect of over 60% in size
#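 USP1/UAF1 complex at 1 nM was preincubated with compound for 15 min at room temperature, then Ub-Rho substrate (150nM final) was added. Fluorescence (480/540 nm) was read kinetically, 6 reads every 60 seconds.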
# FBPA coupling cs: qHTS Assay for Inhibitors of Fructose-1,6-bisphosphate Aldolase from Giardia Lamblia: Coupling assay counterscreen; activity change, negative = inhibition, % at 58.2 µM, hits read low; coupling enzyme system counterscreen, AmpLite Red fluorescence; 0.67% of 290,000 active; in the data active means activity change below about -30%
#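 Counterscreen of the coupled detection system alone, without aldolase: glyceraldehyde-3-phosphate coupling enzymes plus AmpLite Red readout. Compounds at 57.5 uM final, 10 min RT preincubation, 20 min RT reaction, fluorescence 525/598 nm.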
# VDR inhibitor: Inhibitors of the vitamin D receptor (VDR): qHTS | Potency, µM, without a hit: max response, negative = inhibition, most hits filed as inhibitors | VDR-SRC2-3 peptide fluorescence polarization, 2 h | 0.93% of 400,000 active; further: potency means the concentration at half of the fitted maximal effect
#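 Fluorescence polarization assay measuring small-molecule disruption of VDR binding to the coregulator peptide SRC2-3. Compounds were pin-transferred (23 nl) into the reagent mix and incubated 2 h at room temperature before reading.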
# * = called active by the depositor; ? = inconclusive; . = no result given; ! = not confirmed by another sample. Shown are actives, neighbours in structure and some others; about 3.2% of the full set was active somewhere. Unless noted, the call rests on the fitted dose curve; in most records, active means well fitted curve in the direction sought with a large enough effect; inconclusive means small, poorly fitted or top-dose-only effect, or another doubt; inactive means no such curve, though single readings can be large; an effect the other way counts as inactive or inconclusive. Unless noted, on the % scale 0 is the no-effect control and ±100 the full control effect.
SMILES,GALK inhibitor,PLK1 PBD block,USP2a inh,USP1-UAF1 inh,FBPA coupling cs,VDR inhibitor
Cc1ccc2c(=O)n3c(nc2c1)C(Cc1ccccc1)NC(=O)c1cccnc1-3 (stereo unspecified),.,-1%,.,-19%,.,.
C=CCOc1ccc(C(=O)/C=C2/C(=O)Nc3ccccc32)cc1,0%,-8%,1%,-23%,0,?
Cc1cc2c(c(C)c1Cl)C(c1ccc3c(c1)OCO3)CC(=O)O2 (stereo unspecified),.,-5%,-7%,-12%,-7,4%
CC(C)CNC(=O)C1(C)CCCN1C(=O)c1cncc(Br)c1 (stereo unspecified),.,-4%,.,.,.,.
CCCCS(=O)(=O)/C=C\C=C/S(=O)(=O)CCCC,1%,15µM*,-2%,-3%,0,35µM*
N#Cc1ccccc1NC(=S)NC(=O)c1cccs1,12%,8.4µM*,1%,1%,1,-20%
COc1cccc(C(=O)NCC(=O)N/N=C(C)\C=C\c2ccccc2)c1,2%,-7%,8%,?,1,-10%
O=C(Nc1cccc(NC(=O)c2ccc3c(c2)OCO3)c1)c1ccccc1,10%,-2%,1%,-13%,0,2%
CC(=O)Oc1cc2c3c(c1)/C(=C1/SC(=S)NC1=O)C(=O)N3C(C)(C)C=C2C,0%,27µM*,0%,-30%,-18,?
COC(=O)c1cc(-c2cccc([N+](=O)[O-])c2)c2c(=O)[nH]c(=O)n(C)c2n1,-1%,30µM*,2%,-18%,2,-8%
CC(C)Oc1ccc(C(=O)CCN2CCOCC2)cc1,.,?,.,-23%,.,45µM*
COc1cc(C(c2c(C(=O)O)[nH]c3ccccc23)c2c(C(=O)O)[nH]c3ccccc23)ccc1OCc1ccccc1,4%,8.4µM*,-28%,?,9,11%
Cn1sccc1=O,.,15µM*,2%,?,.,16µM*
C/C(Cc1ccccc1)=N\NC(=O)CNC(=O)c1ccc(Br)cc1,2%,27µM*,-2%,-11%,-11,-12%
Cc1ccc(N(CC(=O)NCCSCc2ccco2)S(C)(=O)=O)cc1,-3%,-6%,0%,-3%,-2,10%
Cc1onc(-c2ccccc2)c1C(=O)NC(=S)Nc1sc2c(c1C#N)CCC(C)C2 (stereo unspecified),.,9.5µM*,0%,-28%,2,?
O=C(O)c1cnn(-c2nc(-c3cccc(F)c3)cs2)c1C(F)(F)F,-1%,-23%,2%,-16%,30,-1%
CC(C)C(=O)NN(C(=O)C(C)C)c1nc2ccccc2s1,0%,0%,0%,3%,1,16%
FC(F)(F)c1cnc(/C=C/Nc2ccccc2Cl)c(Cl)c1,-3%,-17%,3%,-12%,-1,-17%
COc1ccc(C(=S)N2CCCC2)cc1Br,-4%,-6%,0%,-21%,2,1%
Cc1cc(NC(=O)Nc2ccc(N(C)C)cc2)c2cc(F)cc(F)c2n1,.,.,.,.,-1,18µM*!
O=C(CSc1nnc(NC(=O)C2CCCCC2)s1)NCc1ccco1,7%,-9%,1%,-16%,0,2%
CCOC(=O)C1=C(C)NC(C)=C(C(=O)OCC)C1,3%,-1%,-2%,22µM*!,2,12%
CCOC(=O)C1=C(N)OC2=C(C(=O)CCC2)C1c1cccs1 (stereo unspecified),6%,-6%,0%,-7%,-40*,2%
[O-][n+]1ccccc1SSc1cccc[n+]1[O-],.,.,.,.,.,5.6µM*
